In the supplement of paper PMC11732987, “Enantioselective OTUD7B fragment discovery through chemoproteomics screening and high-throughput optimisation” (Communications Chemistry, 2025):

Assays:
Assay in all cases: log2 ratio of Biotin-Ahx-Ub-VS probe labelling (fragment/DMSO); higher = less target engagement (more negative = stronger competition), active = hit call of the paper (q ≤ 0.05, log2 ratio ≤ -1)
Conditions in all cases: compound concentration: 200 uM; treatment time: 3 h
USP34 = USP34 (UniProt Q70CQ2)
USP34, sequence (Q70CQ2 whole entry, the tested form may be a part): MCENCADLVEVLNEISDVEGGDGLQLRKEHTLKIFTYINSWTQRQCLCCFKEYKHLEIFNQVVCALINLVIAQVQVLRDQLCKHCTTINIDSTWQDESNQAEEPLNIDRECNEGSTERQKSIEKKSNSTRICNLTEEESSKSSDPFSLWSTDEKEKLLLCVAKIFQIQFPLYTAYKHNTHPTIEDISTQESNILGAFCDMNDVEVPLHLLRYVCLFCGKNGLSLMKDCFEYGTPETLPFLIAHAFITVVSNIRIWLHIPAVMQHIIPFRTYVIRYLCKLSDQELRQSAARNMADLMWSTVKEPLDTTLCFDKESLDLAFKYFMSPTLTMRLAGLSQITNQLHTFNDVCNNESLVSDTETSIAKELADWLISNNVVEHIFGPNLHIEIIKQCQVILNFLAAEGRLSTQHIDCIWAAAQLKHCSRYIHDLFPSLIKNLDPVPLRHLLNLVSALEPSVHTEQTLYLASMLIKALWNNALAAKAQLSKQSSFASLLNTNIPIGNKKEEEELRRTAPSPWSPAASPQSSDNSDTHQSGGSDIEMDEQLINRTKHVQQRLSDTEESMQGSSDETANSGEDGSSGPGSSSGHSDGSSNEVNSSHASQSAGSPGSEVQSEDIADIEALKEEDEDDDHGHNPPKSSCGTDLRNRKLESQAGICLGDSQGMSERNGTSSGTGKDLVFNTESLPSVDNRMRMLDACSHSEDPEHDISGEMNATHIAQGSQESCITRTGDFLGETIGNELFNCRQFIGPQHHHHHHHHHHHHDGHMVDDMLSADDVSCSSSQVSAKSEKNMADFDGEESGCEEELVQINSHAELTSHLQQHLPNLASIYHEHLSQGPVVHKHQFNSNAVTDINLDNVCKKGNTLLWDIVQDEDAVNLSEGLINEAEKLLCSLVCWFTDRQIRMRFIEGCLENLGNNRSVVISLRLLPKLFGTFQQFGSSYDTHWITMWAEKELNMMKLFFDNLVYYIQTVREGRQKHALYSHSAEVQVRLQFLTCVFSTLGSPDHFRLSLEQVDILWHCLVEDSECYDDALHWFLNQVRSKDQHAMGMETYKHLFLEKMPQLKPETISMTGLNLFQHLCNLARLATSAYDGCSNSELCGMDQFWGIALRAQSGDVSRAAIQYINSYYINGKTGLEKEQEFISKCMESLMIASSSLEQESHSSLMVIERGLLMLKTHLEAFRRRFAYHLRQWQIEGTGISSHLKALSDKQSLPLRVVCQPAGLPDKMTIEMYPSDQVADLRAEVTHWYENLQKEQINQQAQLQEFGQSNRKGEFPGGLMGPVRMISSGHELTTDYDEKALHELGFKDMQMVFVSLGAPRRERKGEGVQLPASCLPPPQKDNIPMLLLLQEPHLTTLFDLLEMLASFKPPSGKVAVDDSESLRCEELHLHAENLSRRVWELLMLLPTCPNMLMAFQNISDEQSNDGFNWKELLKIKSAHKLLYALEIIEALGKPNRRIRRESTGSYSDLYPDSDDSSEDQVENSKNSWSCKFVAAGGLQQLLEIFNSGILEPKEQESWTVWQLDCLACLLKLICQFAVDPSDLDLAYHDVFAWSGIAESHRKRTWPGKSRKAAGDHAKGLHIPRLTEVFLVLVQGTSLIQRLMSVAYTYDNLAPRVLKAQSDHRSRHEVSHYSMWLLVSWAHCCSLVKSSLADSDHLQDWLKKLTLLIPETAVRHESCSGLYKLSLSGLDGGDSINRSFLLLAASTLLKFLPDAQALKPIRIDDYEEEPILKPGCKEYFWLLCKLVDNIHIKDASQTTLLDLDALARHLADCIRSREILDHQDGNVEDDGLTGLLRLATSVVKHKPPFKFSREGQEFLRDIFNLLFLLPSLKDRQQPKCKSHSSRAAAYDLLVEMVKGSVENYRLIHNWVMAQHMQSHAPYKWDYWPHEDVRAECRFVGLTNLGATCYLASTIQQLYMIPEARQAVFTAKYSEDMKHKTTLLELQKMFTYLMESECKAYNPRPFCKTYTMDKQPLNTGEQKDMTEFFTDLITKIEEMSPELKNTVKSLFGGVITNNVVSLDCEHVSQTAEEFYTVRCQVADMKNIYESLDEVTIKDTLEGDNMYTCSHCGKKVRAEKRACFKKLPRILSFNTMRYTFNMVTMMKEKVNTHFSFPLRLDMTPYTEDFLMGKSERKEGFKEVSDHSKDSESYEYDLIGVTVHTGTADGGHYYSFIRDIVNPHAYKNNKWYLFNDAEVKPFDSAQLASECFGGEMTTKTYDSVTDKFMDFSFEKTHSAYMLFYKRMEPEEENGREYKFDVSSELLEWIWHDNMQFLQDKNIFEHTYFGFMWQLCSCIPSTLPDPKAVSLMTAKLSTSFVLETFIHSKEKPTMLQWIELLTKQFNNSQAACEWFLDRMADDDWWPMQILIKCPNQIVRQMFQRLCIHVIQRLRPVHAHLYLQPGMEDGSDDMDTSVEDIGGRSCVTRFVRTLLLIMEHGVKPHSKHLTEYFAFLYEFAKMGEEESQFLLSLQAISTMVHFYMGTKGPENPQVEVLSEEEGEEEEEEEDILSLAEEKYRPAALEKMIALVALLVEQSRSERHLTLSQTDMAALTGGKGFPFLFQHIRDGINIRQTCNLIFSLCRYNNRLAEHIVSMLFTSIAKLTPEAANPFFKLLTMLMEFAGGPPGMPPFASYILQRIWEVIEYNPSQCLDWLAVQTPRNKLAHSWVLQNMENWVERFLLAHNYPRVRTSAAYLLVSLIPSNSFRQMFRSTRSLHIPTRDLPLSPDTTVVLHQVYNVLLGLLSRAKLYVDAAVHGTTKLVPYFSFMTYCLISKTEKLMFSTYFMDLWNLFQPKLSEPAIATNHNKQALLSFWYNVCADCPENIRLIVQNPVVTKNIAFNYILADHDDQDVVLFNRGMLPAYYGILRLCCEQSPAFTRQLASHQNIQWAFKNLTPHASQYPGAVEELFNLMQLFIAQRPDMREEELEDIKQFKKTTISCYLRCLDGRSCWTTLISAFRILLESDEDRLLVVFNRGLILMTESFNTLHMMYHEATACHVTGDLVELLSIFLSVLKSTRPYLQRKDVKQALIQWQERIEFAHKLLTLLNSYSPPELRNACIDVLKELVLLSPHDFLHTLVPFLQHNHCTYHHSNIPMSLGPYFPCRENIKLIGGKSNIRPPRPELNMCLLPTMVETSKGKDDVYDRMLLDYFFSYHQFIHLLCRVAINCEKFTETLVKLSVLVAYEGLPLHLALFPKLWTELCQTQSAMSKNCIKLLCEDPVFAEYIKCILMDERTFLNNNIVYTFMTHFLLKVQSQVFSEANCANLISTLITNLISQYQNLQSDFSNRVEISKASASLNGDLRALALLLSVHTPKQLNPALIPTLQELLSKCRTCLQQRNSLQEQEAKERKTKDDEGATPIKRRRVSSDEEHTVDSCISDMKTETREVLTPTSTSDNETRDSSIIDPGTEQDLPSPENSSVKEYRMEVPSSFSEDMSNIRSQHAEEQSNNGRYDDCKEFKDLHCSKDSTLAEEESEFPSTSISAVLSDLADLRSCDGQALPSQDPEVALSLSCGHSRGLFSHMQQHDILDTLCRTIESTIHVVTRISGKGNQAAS
Procedure, shortened: (§1)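 HEK293T lysate, 495 µg per sample in Tris/CHAPS/IGEPAL buffer with protease inhibitors, was treated in triplicate with fragment at 200 µM or vehicle for 3 h and then with Biotin-Ahx-Ub-VS at 0.5 µM final for 1 h. Labelled DUBs were NeutrAvidin-enriched, digested with LysC and trypsin, and run by diaPASEF LC-MS/MS. Spectronaut label-free quantities were global-median-normalised, and values are average log2 fragment/vehicle ratios by unpaired t-test on proteins with ≥2 unique peptides.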

USP36 = target: T1, USP36 (UniProt Q9P275)
T1 sequence (whole entry): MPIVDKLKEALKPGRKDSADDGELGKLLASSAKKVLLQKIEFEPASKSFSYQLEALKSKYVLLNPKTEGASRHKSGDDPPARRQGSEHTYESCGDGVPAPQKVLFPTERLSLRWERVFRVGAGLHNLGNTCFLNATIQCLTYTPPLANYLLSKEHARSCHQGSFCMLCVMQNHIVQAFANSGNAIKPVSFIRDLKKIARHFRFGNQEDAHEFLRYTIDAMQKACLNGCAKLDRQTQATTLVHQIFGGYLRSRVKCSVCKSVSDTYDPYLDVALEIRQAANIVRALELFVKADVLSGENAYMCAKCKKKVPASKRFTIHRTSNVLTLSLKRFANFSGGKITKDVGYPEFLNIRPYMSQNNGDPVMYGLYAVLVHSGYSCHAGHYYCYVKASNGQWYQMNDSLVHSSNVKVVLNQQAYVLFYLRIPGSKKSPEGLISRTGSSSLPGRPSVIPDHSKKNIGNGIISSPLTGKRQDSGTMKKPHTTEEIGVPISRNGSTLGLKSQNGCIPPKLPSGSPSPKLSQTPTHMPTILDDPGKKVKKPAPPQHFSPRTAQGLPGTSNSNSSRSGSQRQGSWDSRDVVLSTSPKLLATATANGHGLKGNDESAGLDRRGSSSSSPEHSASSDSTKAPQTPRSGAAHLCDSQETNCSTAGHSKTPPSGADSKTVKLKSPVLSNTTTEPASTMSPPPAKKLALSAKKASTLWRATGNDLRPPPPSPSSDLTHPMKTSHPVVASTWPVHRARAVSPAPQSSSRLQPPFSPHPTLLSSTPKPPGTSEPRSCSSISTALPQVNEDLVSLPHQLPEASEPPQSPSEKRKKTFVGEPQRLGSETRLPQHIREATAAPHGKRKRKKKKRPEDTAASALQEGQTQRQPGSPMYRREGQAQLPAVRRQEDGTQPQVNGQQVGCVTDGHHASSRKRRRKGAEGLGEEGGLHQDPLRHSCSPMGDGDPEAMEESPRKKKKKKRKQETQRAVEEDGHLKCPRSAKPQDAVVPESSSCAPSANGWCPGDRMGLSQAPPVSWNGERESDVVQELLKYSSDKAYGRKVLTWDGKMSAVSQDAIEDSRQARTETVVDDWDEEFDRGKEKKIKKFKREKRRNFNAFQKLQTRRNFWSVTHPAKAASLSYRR
Procedure, shortened: as §1

USP38 = target: T2, USP38 (UniProt Q8NB14)
T2 sequence (whole entry): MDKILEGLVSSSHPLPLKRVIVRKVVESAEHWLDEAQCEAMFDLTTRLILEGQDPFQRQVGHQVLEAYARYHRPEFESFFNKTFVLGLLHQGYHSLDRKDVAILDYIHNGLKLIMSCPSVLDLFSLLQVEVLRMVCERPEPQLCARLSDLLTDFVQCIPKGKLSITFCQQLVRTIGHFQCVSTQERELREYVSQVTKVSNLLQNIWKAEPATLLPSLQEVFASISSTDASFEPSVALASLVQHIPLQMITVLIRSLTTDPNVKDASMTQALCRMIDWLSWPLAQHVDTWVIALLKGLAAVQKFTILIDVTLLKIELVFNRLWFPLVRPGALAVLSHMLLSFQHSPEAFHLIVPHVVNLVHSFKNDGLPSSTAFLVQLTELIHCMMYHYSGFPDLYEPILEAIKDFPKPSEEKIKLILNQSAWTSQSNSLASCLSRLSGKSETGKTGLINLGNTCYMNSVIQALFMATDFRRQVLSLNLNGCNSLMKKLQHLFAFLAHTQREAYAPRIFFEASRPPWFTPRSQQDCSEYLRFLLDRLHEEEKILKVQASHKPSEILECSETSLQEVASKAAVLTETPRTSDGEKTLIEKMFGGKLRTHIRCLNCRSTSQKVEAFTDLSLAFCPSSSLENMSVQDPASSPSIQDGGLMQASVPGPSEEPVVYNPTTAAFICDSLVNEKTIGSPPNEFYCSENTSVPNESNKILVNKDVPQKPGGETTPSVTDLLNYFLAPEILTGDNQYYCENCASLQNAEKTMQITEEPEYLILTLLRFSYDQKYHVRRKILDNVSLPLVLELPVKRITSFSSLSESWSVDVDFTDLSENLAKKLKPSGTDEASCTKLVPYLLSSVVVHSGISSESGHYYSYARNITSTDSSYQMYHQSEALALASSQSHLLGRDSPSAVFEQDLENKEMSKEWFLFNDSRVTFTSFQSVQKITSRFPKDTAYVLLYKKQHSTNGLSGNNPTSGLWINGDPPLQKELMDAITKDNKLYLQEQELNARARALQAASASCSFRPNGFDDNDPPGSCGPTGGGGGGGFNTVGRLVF
Procedure, shortened: as §1

USP39 = target: T3, USP39 (UniProt Q53GS9)
T3 sequence (whole entry): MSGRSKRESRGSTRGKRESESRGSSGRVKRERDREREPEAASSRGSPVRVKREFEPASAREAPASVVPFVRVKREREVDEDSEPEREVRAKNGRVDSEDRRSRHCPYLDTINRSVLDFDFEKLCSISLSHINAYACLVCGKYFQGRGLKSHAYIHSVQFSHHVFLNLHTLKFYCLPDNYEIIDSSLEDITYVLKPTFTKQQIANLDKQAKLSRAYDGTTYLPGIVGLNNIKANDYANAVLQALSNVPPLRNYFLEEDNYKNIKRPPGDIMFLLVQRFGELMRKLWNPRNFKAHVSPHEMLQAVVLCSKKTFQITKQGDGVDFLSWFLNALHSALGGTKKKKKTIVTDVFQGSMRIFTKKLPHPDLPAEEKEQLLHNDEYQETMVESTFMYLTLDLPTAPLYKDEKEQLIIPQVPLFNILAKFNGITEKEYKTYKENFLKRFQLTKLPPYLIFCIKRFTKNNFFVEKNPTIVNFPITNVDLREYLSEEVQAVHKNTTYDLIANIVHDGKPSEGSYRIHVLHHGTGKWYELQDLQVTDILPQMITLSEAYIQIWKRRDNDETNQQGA
Procedure, shortened: as §1

USP4 = target: T4, USP4 (UniProt Q13107)
T4 sequence (whole entry): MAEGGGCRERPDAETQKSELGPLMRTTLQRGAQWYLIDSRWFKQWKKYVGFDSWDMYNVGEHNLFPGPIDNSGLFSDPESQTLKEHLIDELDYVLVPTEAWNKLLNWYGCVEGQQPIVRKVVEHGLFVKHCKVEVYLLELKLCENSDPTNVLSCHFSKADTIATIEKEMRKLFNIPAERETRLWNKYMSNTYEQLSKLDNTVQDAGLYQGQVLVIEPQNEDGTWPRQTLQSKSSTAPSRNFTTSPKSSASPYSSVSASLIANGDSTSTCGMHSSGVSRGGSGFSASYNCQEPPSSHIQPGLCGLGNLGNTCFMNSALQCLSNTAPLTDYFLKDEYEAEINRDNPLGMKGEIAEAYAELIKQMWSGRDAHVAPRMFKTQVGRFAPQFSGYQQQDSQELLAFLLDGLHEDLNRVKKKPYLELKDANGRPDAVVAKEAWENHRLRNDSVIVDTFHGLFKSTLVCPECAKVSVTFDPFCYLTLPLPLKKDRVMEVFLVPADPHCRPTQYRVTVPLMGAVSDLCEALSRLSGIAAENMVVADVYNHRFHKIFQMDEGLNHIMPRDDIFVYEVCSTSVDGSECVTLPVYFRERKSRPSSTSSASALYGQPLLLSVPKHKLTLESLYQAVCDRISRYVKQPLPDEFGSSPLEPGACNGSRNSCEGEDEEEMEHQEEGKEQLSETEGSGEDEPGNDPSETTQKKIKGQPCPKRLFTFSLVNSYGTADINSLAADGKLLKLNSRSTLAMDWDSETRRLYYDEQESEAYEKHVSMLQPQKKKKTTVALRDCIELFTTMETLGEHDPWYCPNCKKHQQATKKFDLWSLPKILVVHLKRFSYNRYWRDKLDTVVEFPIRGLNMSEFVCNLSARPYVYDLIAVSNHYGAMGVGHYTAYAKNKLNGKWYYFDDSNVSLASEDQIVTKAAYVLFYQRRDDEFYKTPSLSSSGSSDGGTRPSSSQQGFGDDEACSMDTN
Procedure, shortened: as §1

Measured: log2 ratio of Biotin-Ahx-Ub-VS probe labelling

Cl.O=C(CCl)N1CCN(Cc2ccccc2)CC1
inactive: USP34 -0.191 | USP36 0.0546 | USP38 -0.0649 | USP39 0.144 | USP4 -0.121
